# Results as given in PubChem BioAssay AID1159580 (chemical genetic matrix, 2015).
# In all, about 5,500 compounds went through this assay and about 2,000 (36%) were called active. About 18% were inconclusive and are not listed. The list shows a part of the results. A number with no mark means an inactive call. Rule as the data show it: active = normalized growth mostly below about 0.91 (no sharp cut-off); inconclusive = no clear call, values can overlap the other calls; inactive = mostly above about 0.92.
# Experiment: chemical genetic growth profiling, strain panel (AID 1159580);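 also: tested at 20 µM; growth read once vehicle control cultures reached saturation at 30 °C; 1 = growth at the plate median or of vehicle wells; lower values mean less growth of the strain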
# Conditions: growth OD
compound,measurement,setting,value
CC(C)(C)CC(C)(C)c1ccc(O)c(Cc2ccc(Cl)cc2Cl)c1,normalized growth,"S. cerevisiae deletion strains, locus YJR075W, strain HOC1, active compounds read low",1.01
same,normalized growth,"S. cerevisiae deletion strains, locus YKL009W, strain mrt4, active compounds read low",1.01
same,normalized growth,"S. cerevisiae deletion strains, locus YKL068W, active compounds read low",1.02
same,normalized growth,"S. cerevisiae deletion strains, locus YKL085W, strain MDH1 (second series), active compounds read low",1.01
same,normalized growth,"S. cerevisiae deletion strains, locus YKL085W, strain MDH1, active compounds read low",1.01
same,normalized growth,"S. cerevisiae deletion strains, locus YKL160W, strain elf1, active compounds read low",1
same,normalized growth,"S. cerevisiae deletion strains, locus YKL190W, strain CNB1, active compounds read low",1
same,normalized growth,"S. cerevisiae deletion strains, locus YKR001C, strain vps1, active compounds read low",1.01
same,normalized growth,"S. cerevisiae deletion strains, locus YKR026C, strain gcn3, active compounds read low",1.02
same,normalized growth,"S. cerevisiae deletion strains, locus YKR091W, strain srl3, active compounds read low",1.02
same,normalized growth,"S. cerevisiae deletion strains, locus YLL001W, strain dnm1, active compounds read low",1.04
same,normalized growth,"S. cerevisiae deletion strains, locus YLL026W, active compounds read low",1.01
same,normalized growth,"S. cerevisiae deletion strains, locus YLL041C, strain sdh2, active compounds read low",1.02
same,normalized growth,"S. cerevisiae deletion strains, locus YLR027C, strain aat2, active compounds read low",1.01
same,normalized growth,"S. cerevisiae deletion strains, locus YLR039C, strain RIC1, active compounds read low",0.985
same,normalized growth,"S. cerevisiae deletion strains, locus YLR058C, strain SHM2, active compounds read low",1.01
same,normalized growth,"S. cerevisiae deletion strains, locus YLR102C, strain apc9, active compounds read low",1.01
same,normalized growth,"S. cerevisiae deletion strains, locus YLR113W, strain HOG1, active compounds read low",1.03
same,normalized growth,"S. cerevisiae deletion strains, locus YLR221C, strain rsa3, active compounds read low",0.995
same,normalized growth,"S. cerevisiae deletion strains, locus YLR258W, strain gsy2, active compounds read low",1.02
same,normalized growth,"S. cerevisiae deletion strains, locus YLR262C, strain YPT6 (second series), active compounds read low",0.981
same,normalized growth,"S. cerevisiae deletion strains, locus YLR262C, strain YPT6, active compounds read low",0.974
same,normalized growth,"S. cerevisiae deletion strains, locus YLR268W, strain sec22, active compounds read low",1.01
same,normalized growth,"S. cerevisiae deletion strains, locus YLR320W, strain mms22, active compounds read low",1.02
same,normalized growth,"S. cerevisiae deletion strains, locus YLR330W, strain CHS5, active compounds read low",0.999
same,normalized growth,"S. cerevisiae deletion strains, locus YLR342W, strain FKS1 (second series), active compounds read low",0.995
same,normalized growth,"S. cerevisiae deletion strains, locus YLR342W, strain FKS1, active compounds read low",1.01
same,normalized growth,"S. cerevisiae deletion strains, locus YLR357W, strain rsc2, active compounds read low",1.05
same,normalized growth,"S. cerevisiae deletion strains, locus YLR370C, strain arc18, active compounds read low",1.03
same,normalized growth,"S. cerevisiae deletion strains, locus YLR371W, strain rom2, active compounds read low",1.01
same,normalized growth,"S. cerevisiae deletion strains, locus YLR384C, strain iki3, active compounds read low",1.03
same,normalized growth,"S. cerevisiae deletion strains, locus YLR418C, strain cdc73, active compounds read low",1.02
same,normalized growth,"S. cerevisiae deletion strains, locus YML016C, strain PPZ1, active compounds read low",1.01
same,normalized growth,"S. cerevisiae deletion strains, locus YML032C, strain rad52, active compounds read low",1.02
same,normalized growth,"S. cerevisiae deletion strains, locus YML120C, strain ndi1, active compounds read low",1
same,normalized growth,"S. cerevisiae deletion strains, locus YML124C, strain tub3, active compounds read low",1.02
same,normalized growth,"S. cerevisiae deletion strains, locus YMR058W, strain fet3, active compounds read low",1.01
same,normalized growth,"S. cerevisiae deletion strains, locus YMR078C, strain ctf18, active compounds read low",1.01
same,normalized growth,"S. cerevisiae deletion strains, locus YMR125W, strain sto1, active compounds read low",1.02
same,normalized growth,"S. cerevisiae deletion strains, locus YMR129W, active compounds read low",0.998
same,normalized growth,"S. cerevisiae deletion strains, locus YMR205C, strain PFK2, active compounds read low",1.01
same,normalized growth,"S. cerevisiae deletion strains, locus YMR223W, strain ubp8, active compounds read low",1.01
same,normalized growth,"S. cerevisiae deletion strains, locus YMR231W, strain pep5, active compounds read low",1.03
same,normalized growth,"S. cerevisiae deletion strains, locus YMR263W, strain SAP30, active compounds read low",0.998
same,normalized growth,"S. cerevisiae deletion strains, locus YMR307W, strain GAS1, active compounds read low",0.972
same,normalized growth,"S. cerevisiae deletion strains, locus YNL067W, strain RPL9B, active compounds read low",1.01
same,normalized growth,"S. cerevisiae deletion strains, locus YNL071W, strain lat1, active compounds read low",1.03
same,normalized growth,"S. cerevisiae deletion strains, locus YNL128W, strain TEP1, active compounds read low",1.02
same,normalized growth,"S. cerevisiae deletion strains, locus YNL153C, strain GIM3, active compounds read low",1
same,normalized growth,"S. cerevisiae deletion strains, locus YNL183C, strain NPR1, active compounds read low",0.973
same,normalized growth,"S. cerevisiae deletion strains, locus YNL209W, strain ssb2, active compounds read low",1.02
same,normalized growth,"S. cerevisiae deletion strains, locus YNL233W, strain BNI4, active compounds read low",1.01
same,normalized growth,"S. cerevisiae deletion strains, locus YNL248C, strain rpa49, active compounds read low",1.01
same,normalized growth,"S. cerevisiae deletion strains, locus YNL250W, strain rad50, active compounds read low",1.02
same,normalized growth,"S. cerevisiae deletion strains, locus YNL271C, strain bni1, active compounds read low",1.02
same,normalized growth,"S. cerevisiae deletion strains, locus YNL298W, strain CLA4, active compounds read low",1.03
same,normalized growth,"S. cerevisiae deletion strains, locus YNL307C, strain MCK1, active compounds read low",1.02
same,normalized growth,"S. cerevisiae deletion strains, locus YNL322C, strain KRE1 (second series), active compounds read low",1.02
same,normalized growth,"S. cerevisiae deletion strains, locus YNR049C, strain mso1, active compounds read low",1.02
same,normalized growth,"S. cerevisiae deletion strains, locus YNR052C, strain pop2, active compounds read low",1.01
same,normalized growth,"S. cerevisiae deletion strains, locus YOL006C, strain TOP1, active compounds read low",0.836
same,normalized growth,"S. cerevisiae deletion strains, locus YOL012C, strain htz1",0.945
same,normalized growth,"S. cerevisiae deletion strains, locus YOL147C, strain pex11, active compounds read low",1.02
same,normalized growth,"S. cerevisiae deletion strains, locus YOR001W, strain rrp6, active compounds read low",1.01
same,normalized growth,"S. cerevisiae deletion strains, locus YOR061W, strain CKA2, active compounds read low",1.01
same,normalized growth,"S. cerevisiae deletion strains, locus YOR069W, strain VPS5, active compounds read low",1.01
same,normalized growth,"S. cerevisiae deletion strains, locus YOR070C, strain gyp1, active compounds read low",1.01
same,normalized growth,"S. cerevisiae deletion strains, locus YOR080W, strain dia2, active compounds read low",1.03
same,normalized growth,"S. cerevisiae deletion strains, locus YOR083W, strain WHI5, active compounds read low",0.989
same,normalized growth,"S. cerevisiae deletion strains, locus YOR106W, strain vam3, active compounds read low",0.988
same,normalized growth,"S. cerevisiae deletion strains, locus YOR136W, strain idh2, active compounds read low",1.02
same,normalized growth,"S. cerevisiae deletion strains, locus YOR144C, strain elg1, active compounds read low",1.01
same,normalized growth,"S. cerevisiae deletion strains, locus YOR184W, strain ser1, active compounds read low",1.01
same,normalized growth,"S. cerevisiae deletion strains, locus YOR231W, strain MKK1, active compounds read low",1.03
same,normalized growth,"S. cerevisiae deletion strains, locus YOR265W, strain rbl2, active compounds read low",1.01
same,normalized growth,"S. cerevisiae deletion strains, locus YOR270C, strain vph1, active compounds read low",0.766 (active)
same,normalized growth,"S. cerevisiae deletion strains, locus YOR290C, strain snf2, active compounds read low",1.02
same,normalized growth,"S. cerevisiae deletion strains, locus YOR316C, strain cot1, active compounds read low",1.01
same,normalized growth,"S. cerevisiae deletion strains, locus YPL051W, strain arl3, active compounds read low",1
same,normalized growth,"S. cerevisiae deletion strains, locus YPL078C, strain atp4, active compounds read low",1.02
same,normalized growth,"S. cerevisiae deletion strains, locus YPL106C, strain sse1, active compounds read low",1.04
same,normalized growth,"S. cerevisiae deletion strains, locus YPL240C, strain hsp82, active compounds read low",1
same,normalized growth,"S. cerevisiae deletion strains, locus YPL241C, strain CIN2, active compounds read low",1
same,normalized growth,"S. cerevisiae deletion strains, locus YPL256C, strain CLN2, active compounds read low",1.04
same,normalized growth,"S. cerevisiae deletion strains, locus YPR119W, strain clb2, active compounds read low",1.01
same,normalized growth,"S. cerevisiae deletion strains, locus YPR141C, strain kar3, active compounds read low",1.01
same,normalized growth,"S. cerevisiae deletion strains, locus YPR163C, strain tif3, active compounds read low",1.02
same,normalized growth,"S. cerevisiae deletion strains, locus YPR167C, strain met16, active compounds read low",1.02
same,normalized growth,"S. cerevisiae deletion strains, strain wtn01, active compounds read low",1.01
same,normalized growth,"S. cerevisiae strains, strain wild type, active compounds read low",1
